Assay [1] can be described thus: P. berghei load reduction in hepatocytes – cell-based, HepG2, luciferase luminescence, HepG2 viability, primary screen (AID 624349; in the data active means parasite load remaining mostly below about 12%, no sharp cut-off; inactive means mostly above about 10%;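 further: 100% = mean of DMSO negative control wells on the same plate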). To be noted: P. berghei liver stage in HepG2, luciferase luminescence, concentration not given here; parasite load remaining: stronger effect = lower value; viability: measured here: HepG2 viability without parasites.
Assay [2] can be described thus: Wnt pathway potentiators raising nuclear beta-catenin – imaging, WNT3A-conditioned medium, mouse C2C12, NPC library, primary screen (AID 1117326; in the data active means nuclear beta-catenin stimulation mostly above about 4.2%, no sharp cut-off; inactive means mostly below about 10%). The note with it: stronger effect = higher value.
Assay [3] can be described thus: stimulators of insulin release from INS-1E, primary screen, cell-based, 5 mM glucose, NPC library (AID 1117329;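 active means compound raises insulin release from rat beta cells at 5 mM glucose, no numeric limit stated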). To be noted: rat INS-1E insulin secretion, at 10 µM, stronger effect = higher value.
Assay [4] is described as follows: growth inhibition of GSK3B-pretreated HCT116 cells – cell-based, CellTiter-Glo, 0.2 to 20 µM (AID 1117336;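 active means compounds lowering colon cancer cell viability after pretreatment blocking the GSK3B kinase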). To be noted: HCT116 viability after GSK3B inhibitor, at 20 µM, stronger effect = higher value.
Assay [5] in a line: inhibition of endothelial tube formation, primary screen, imaging, VEGF stimulated, CD31 staining, tube area, NPC library (AID 1117340;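 active means compound that reduces growth-factor-driven endothelial tube area in a mixed cell culture, no cutoff stated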). To be noted: VEGF-stimulated ADSC/ECFC co-culture, at 10 µM, stronger effect = higher value.
Assay [6] is described as follows: GLP1 release stimulators, primary, NCI-H716, NPC library (AID 1117341;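 active means compound raises GLP1 secretion from the human gut endocrine cells, with no numeric limit stated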). The note with it: NCI-H716 cells, at 10 µM, stronger effect = higher value.
A short description of assay [7]: HCT116 colon cancer cell growth inhibition, primary screen, CellTiter-Glo luminescence, NPC library (AID 1117342;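 active means compounds that lower survival of HCT116 colon cancer cells in the luminescence readout, no numeric limit stated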). To be noted: at 20 µM (top of the series). In general terms: Cellular ATP, detected with luciferase, serves as a proxy for viable cell number.
The nature of assay [8]: reduced SW480 viability measured with CellTiter-Glo, NPC library, primary (AID 1117343;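 active means compounds that lower viability of the colon cancer cells in the luminescence readout, with no numeric limit stated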). The note with it: CellTiter-Glo luminescence; at 20 µM (top of the series) unless noted.
Assay [9] is described as follows: NPC library primary testing for decreased DLD-1 cell viability via CellTiter-Glo (AID 1117346;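 active means compounds that lower survival of DLD-1 colon cancer cells in the luminescence readout, no cutoff given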). To be noted: DLD-1 viability, CellTiter-Glo luminescence; at 20 µM (top of the series).
Assay [10] in a line: viability loss in pontine glioma line – cell-based, JHH-DIPG-1, MIPE4.0, CellTiter-Glo, qHTS, dose response (AID 1347062; cut-off not given, nearly all actives have AC50 up to about 27 µM;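 on AC50: cells exposed to compound for two days before readout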). To be noted: JHH-DIPG-1 viability, CellTiter-Glo ATP luminescence.
A short description of assay [11]: viability loss with induced miR-34 in A549 – imaging, A549 dox-inducible miR-34, nuclei and caspase counts, primary screen (AID 1347080). To be noted: A549 miR-34 inducible, Hoechst nuclei count, 48 h.
Assay [12] can be described thus: MELAS cybrid and Rieske KO viability enhancers – cell-based, MELAS cybrids, Rieske KO mouse fibroblasts, CellTiter-Glo, primary screen (AID 1508586;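 active means mean z-score across replicates of 1.96 or higher in either the MELAS or the Rieske mutant cell line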;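 further: z relative to plate mean and SD of compound and empty wells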). To be noted: low glucose.
Assay [13] in a line: galactose survival enhancers in mitochondrial complex I cybrids – cell-based, galactose medium, ATP luminescence, primary screen (AID 1645843;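 active means z-score of at least 1.8 in each of two replicates, scored against plate mean and spread of sample wells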;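 further: positive z means more ATP and so rescue of galactose-driven cybrid death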). The note with it: complex I mutant cybrid cells, 72 h, stronger effect = higher value.
Assay [14] is described as follows: blockers of cellular phospholipid synthesis – cell-based, LOPAC library, screen 4, primary screen (AID 1347384; call rule not given here). The note with it: animal cells, phospholipid biosynthesis inhibition screen; at 10 µM.
Assay [15] can be described thus: viability loss in pontine glioma line – cell-based, SU-DIPG-XXV, MIPE5.0, CellTiter-Glo, qHTS, dose response (AID 1347065; cut-off not given, nearly all actives have AC50 up to about 26 µM;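 further: cells exposed to compound for 48 hours before ATP readout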). To be noted: CellTiter-Glo ATP luminescence.
Assay [16] can be described thus: JHH-DIPG-1 glioma cell viability, MIPE5.0 library, CellTiter-Glo luminescence, qHTS (AID 1347067; cut-off not given, nearly all actives have AC50 up to about 26 µM;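 further: cells exposed to compound for 48 hours before readout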). To be noted: JHH-DIPG-1 glioma viability, CellTiter-Glo ATP luminescence.
The nature of assay [17]: viability loss in pontine glioma line – cell-based, SU-DIPG-IV, MIPE4.0, CellTiter-Glo, qHTS, dose response (AID 1347063; cut-off not given, nearly all actives have AC50 up to about 30 µM;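 further: compound exposure lasted 48 hours before the viability readout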). The note with it: CellTiter-Glo ATP luminescence.
Assay [18] in a line: growth inhibition of DIPG cells – cell-based, MIPE4.0 library, CellTiter-Glo luminescence, qHTS (AID 1347066; cut-off not given, nearly all actives have AC50 up to about 30 µM;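 further: cells exposed to compound for 48 hours before readout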). The note with it: SU-DIPG-VI viability, CellTiter-Glo ATP luminescence.
Assay [19] is described as follows: growth inhibition of DIPG cells – cell-based, MIPE5.0 library, qHTS (AID 1347068; cut-off not given, nearly all actives have IC50 up to about 30 µM). The note with it: SU-DIPG-XXV viability. For orientation: Quantitative high-throughput screening tests each substance at several concentrations.
The mark [20] stands for this setting: stronger effect = lower value, cell number ratio, induced over uninduced.
Setting [21] is: measured here: relative caspase fold change +Dox/-Dox.
[22] abbreviates: measured here: total cells with miR-34 induction, stronger effect = lower value.
Where [23] appears, read: measured here: total cells without miR-34 induction.
Setting [24] is: MELAS cybrid survival, CellTiter-Glo 48 h, stronger effect = higher value.
The mark [25] stands for this setting: Rieske KO mouse fibroblast survival, CellTiter-Glo 72 h.

Several values for one entry are separate records, joined by “and”; a condition that tells them apart may be missing. Equal values may be shown once. Records with an inconclusive call do not appear. Activity calls are given as the source filed them.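 How the source made its calls, unless noted: active means compounds whose cell count with miR-34 switched on is under 0.7 times the count with it off; inactive means the rest.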

`CCC(C)(C)c1ccc(CC(C)CN2C[C@@H](C)O[C@@H](C)C2)cc1` (stereo partly drawn): in [1], the parasite load remaining was 32.9% (inactive). The viability in assay [1] was 99%. Moreover, the nuclear beta-catenin stimulation in [2] (at 10 µM) was 0.2% (inactive); in assay [2] (stimulation, at 2 µM), 0.5%. Besides, in assay [3], the insulin secretion stimulation is -2.9% (inactive). In [4], the viability decrease is 23.9% (inactive). Besides, the tube area decrease in [5] was -0.6% (inactive). Also, the GLP1 secretion stimulation in [6] was 11.9% (inactive). In addition, in [7], the inhibition of viability is 10.2% (inactive). Besides, the viability decrease (inhibition) in assay [8] is 83.9% (active); in [9], 55.5% (active). The outcome in [10] was inactive. The fold change was 0.818 (inactive) and 0.902 (inactive) in [11] (setting [20]); 0.996 and 1.18 in [11] (setting [21]). The cell count in assay [11] (setting [22]) is 6710 and 9820; in [11] (setting [23]) it was 8200 and 10900. The z-score in [12] (setting [24]) was -0.995 (inactive) and -0.921 (inactive); in assay [12] (setting [25]), -0.654 and -0.53; in assay [13], -1.82 (inactive).

As to `CC1=C(C)C(=O)C(CCCCC#CCCCC#CCO)=C(C)C1=O`, the parasite load remaining in assay [1] is 55.8% (inactive). In [1], the viability turned out to be 216%. Further, the nuclear beta-catenin stimulation in assay [2] (at 10 µM) is 2.7% (inactive); in assay [2] (stimulation, at 2 µM), -0.7%. For the same compound, the insulin secretion stimulation in assay [3] is 2.7% (inactive). In addition, the viability decrease in assay [4] is 96% (active). Also, in assay [5], the tube area decrease is 16% (inactive). Also, the GLP1 secretion stimulation in assay [6] is 5% (inactive). For the same compound, the inhibition of viability in [7] is 87.4% (active). Moreover, the values for the viability decrease (inhibition) in assay [8] and in [9] were 126% (active) and 54.6% (active), respectively. Besides, the fold change in assay [11] (setting [20]) is 1.02 (inactive) and 0.926 (inactive) and 0.838 (inactive); in assay [11] (setting [21]), 1.5 and 0.952 and 1.53. Besides, the cell count in [11] (setting [22]) is 8160 and 3040 and 7890; in assay [11] (setting [23]) it was 7960 and 3280 and 9410. In addition, the call in [14] was inactive. Also, the z-score in [12] (setting [24]) was 0.195 (inactive); in [12] (setting [25]), -1.24; in assay [13], -1.52 (inactive) and -1.61 (inactive).

`O=C(O)c1c(Cl)c(Cl)c(Cl)c(Cl)c1-c1c2cc(I)c(=O)c(I)c-2oc2c(I)c(O)c(I)cc12`: the nuclear beta-catenin stimulation is -2.4% (inactive) in assay [2] (at 10 µM) and -0.6% in assay [2] (stimulation, at 2 µM). Further, the insulin secretion stimulation in [3] is -1.2% (inactive). Also, the viability decrease in [4] is 96.7% (active). In [5], the tube area decrease was 23.9% (inactive). Further, the GLP1 secretion stimulation in assay [6] is -4.3% (inactive). In [7], the inhibition of viability is 91.6% (active). For the same compound, the figures for the viability decrease (inhibition) in assay [8] and in [9] were 90.7% (active) and 73.4% (active), respectively. The AC50 in assay [15] was 3.32 µM (active); in assay [16], 8.33 µM (active).

As for `C[C@@H]1C[C@H]2[C@@H]3CCC4=CC(=O)C=C[C@]4(C)[C@@]3(Cl)[C@@H](O)C[C@]2(C)[C@@]1(OC(=O)c1ccco1)C(=O)CCl`, the parasite load remaining in assay [1] is 101% (inactive) and 89.2% (inactive). Further, the viability in assay [1] was 90.7% and 72.5%. Moreover, the nuclear beta-catenin stimulation in assay [2] (at 10 µM) is 23.1% (inactive); in assay [2] (stimulation, at 2 µM), 2.8%. Moreover, the insulin secretion stimulation in assay [3] is -0.7% (inactive). For the same compound, the viability decrease in [4] was -43% (inactive). The tube area decrease in [5] was 99.7% (active). The GLP1 secretion stimulation in [6] was 3.9% (inactive). Moreover, the inhibition of viability in assay [7] was 67% (active). Also, the viability decrease (inhibition) in [8] is 119% (active); in assay [9] it was 95.5% (active). The AC50 in assay [10] is 4.69 µM (active); in assay [17], 13.2 µM (active); in [15], 29.5 µM (active); in assay [18], 20.9 µM (active). Also, in [19], the outcome was inactive. Further, the fold change in assay [11] (setting [20]) was 0.786 (inactive); in [11] (setting [21]), 1.68. Also, the values for the cell count in assay [11] (setting [22]) and in assay [11] (setting [23]) were 4000 and 5090, respectively. In addition, the z-score in assay [12] (setting [24]) was -1.01 (inactive); in assay [12] (setting [25]) it was -0.104.

In the case of `Clc1cccc(C(c2ccc3nc[nH]c3c2)n2ccnc2)c1` (stereo not drawn), the nuclear beta-catenin stimulation in assay [2] (at 10 µM) is 0.3% (inactive); in assay [2] (stimulation, at 2 µM), -0.6%. The insulin secretion stimulation in assay [3] is 1.6% (inactive). Also, the viability decrease in assay [4] was 11.8% (inactive). For the same compound, the tube area decrease in assay [5] was 19.4% (inactive). For the same compound, in assay [6], the GLP1 secretion stimulation was 0.1% (inactive). Further, in assay [7], the inhibition of viability was 43.2% (inactive). In addition, the figures for the viability decrease (inhibition) in [8] and in assay [9] were 44.6% (inactive) and 33.5% (inactive), respectively. The call in assay [15], in assay [16] and in assay [19] was inactive.

Broadly, the viability is a read-out of living cells in per cent, often relative to untreated cells. As usually defined, the AC50 is the midpoint of the concentration-response curve, whichever way the signal moves.

Source of the values: PubChem BioAssay.
